# Source: PubChem BioAssay (several laboratories)
# An excerpt weighted towards active compounds, which were near 2.9% of everything screened.
# ABHD5 PLIN5 PPI: blocks binding of human ABHD5 to perilipin-5. 360,000 tested, 0.78% active. AID 602281. inhibition, % at 4 µM. Split G. princeps luciferase complementation, luminescence, 4 h;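 active = inhibition above the mean inhibition across every tested compound plus 3 SD, cut at about 22% in these data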
# Cardio protect: protects H9c2 cardiomyocytes from peroxide injury; 360,000 tested, 0.63% active; protection from H2O2 cell death, % at 20 µM; H2O2 injury protection, ATPLite, 2 h; AID 588492;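 active = compounds giving at least 50% protection of heart cells from peroxide-induced death in the single-dose screen, raw or plate-pattern-corrected value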
# Myeloid diff 2: myeloid differentiation induction | calls only at 10 µM | ER-HoxA9 myeloid progenitors, lysozyme-GFP differentiation, flow cytometry | AID 624256 | 360,000 tested, 1% active;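 active = normalized GFP-positive differentiation at or above the plate's own cutoff, the solvent-only control mean plus 3 SD; inconclusive = no clear call, values can overlap the other calls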;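 also: cells exposed to compound for four days before flow analysis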
# sPLA2-III inh: Blocks human group III sPLA2 activity. Q9NZ20. QFRET BODIPY PC-A2 liposome hydrolysis, fluorescence. inhibition, % at 12.2 µM. 370,000 tested, 0.56% active. AID 743126;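 active = inhibition above mean plus 3 SD of compounds lying within the high and low control bounds, cut at about 19% in these data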
# Target sequence (Q9NZ20 whole entry, looked up): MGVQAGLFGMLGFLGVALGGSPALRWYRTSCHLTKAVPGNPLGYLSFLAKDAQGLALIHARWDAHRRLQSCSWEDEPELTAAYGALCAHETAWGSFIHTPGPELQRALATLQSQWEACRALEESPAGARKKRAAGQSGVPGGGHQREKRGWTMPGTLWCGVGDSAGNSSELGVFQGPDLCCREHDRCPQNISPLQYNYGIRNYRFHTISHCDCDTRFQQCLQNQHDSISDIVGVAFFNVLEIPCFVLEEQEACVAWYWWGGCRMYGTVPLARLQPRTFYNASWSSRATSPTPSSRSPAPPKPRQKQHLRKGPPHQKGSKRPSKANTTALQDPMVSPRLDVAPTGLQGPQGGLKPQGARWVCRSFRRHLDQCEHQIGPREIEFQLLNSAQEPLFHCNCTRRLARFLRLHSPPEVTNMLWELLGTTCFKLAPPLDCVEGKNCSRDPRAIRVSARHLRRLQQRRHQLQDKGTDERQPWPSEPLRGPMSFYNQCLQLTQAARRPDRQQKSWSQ
# DAGLB inhibitor: blocks human DAGLB lipase activity; Q8NCG7; HEK293T DAGLB membrane lysate, EnzChek fluorogenic substrate; inhibition, % at 5.17 µM; 340,000 tested, 0.059% active; in the data active = inhibition above about 34%
# Rtt109 HAT inh: C. albicans Rtt109 histone acetyltransferase inhibition; Q5AAJ8; purified Rtt109/Vps75, ThioGlo CoA-SH fluorescence, 4 h; inhibition, % at 34.9 µM; 330,000 tested, 0.16% active;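 active = inhibition of at least 50% in every replicate; inconclusive = best replicate reaches 50% inhibition but some replicates fall short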
# ABHD5-PLIN5 conf: ABHD5-PLIN5 interaction inhibition, confirmed. AID 651612. biochemical ABHD5-PLIN5 interaction, luminescence. 2,200 tested, 67% active. inhibition, % at 4 µM. shares compounds with ABHD5 PLIN5 PPI; in the data active = inhibition above about 23%
# HNF4 split-luc: active in HNF4 split-luciferase counter-screen for ABHD5-PLIN5 inhibitors; shares compounds with ABHD5 PLIN5 PPI; HNF4 dimerization, luminescence, biochemical; inhibition, % at 4 µM; 2,200 tested, 77% active; AID 651674;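 active = mean inhibition across replicate wells exceeding the computed hit threshold, cut at about 13% in these data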;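 also: light from luciferase halves that rejoin when HNF4 fusion proteins dimerize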
# Numbers stand for hits; 0 = inactive; ? = inconclusive; - = no result given.
SMILES,ABHD5 PLIN5 PPI,Cardio protect,Myeloid diff 2,sPLA2-III inh,DAGLB inhibitor,Rtt109 HAT inh,ABHD5-PLIN5 conf,HNF4 split-luc
O=C(COC(=O)c1ccc(O)cc1)NCC1CCCO1 (stereo unspecified),0,0,0,0,0,0,-,-
CCC1CCCCN1S(=O)(=O)c1ccc(NC(=O)c2nc(S(C)(=O)=O)ncc2Cl)cc1 (stereo unspecified),91,0,?,0,0,0,100,107
CCOc1ccccc1NC(=O)c1cc(C(=O)c2cc(Br)ccc2O)coc1=N,0,0,0,0,0,0,-,-
O=C(CSc1n[nH]c(-c2ccccc2)n1)NC(=O)NCc1ccco1,23.5,0,0,0,0,0,0,0
Cc1nc([N+](=O)[O-])c(Sc2nc3ccc([N+](=O)[O-])cc3[nH]2)n1Cc1ccccc1,27.7,0,?,0,0,0,45.4,37.6
Cc1csc(CNc2ncnc3ccc(-c4cccnc4)cc23)c1,0,0,0,0,0,0,-,-
Cc1ccc2ccc[n+](Cc3ccccc3)c2c1,0,0,0,0,0,0,-,-
O=C(COC(=O)/C=C/c1ccc(Cl)cc1)NC1CCCCCC1,0,0,0,0,0,0,-,-
O=C(/C=C/c1ccccc1)Nc1nc(-c2ccncc2)cs1,0,0,0,0,0,0,-,-
CC[N+]1(C)CCC(O)(/C=C/c2ccccc2)C(C(=O)/C=C/c2ccccc2)C1 (stereo unspecified),45,0,-,0,0,0,93,109
O=C1C=C(N2CCOCC2)CCC1,26.9,0,0,0,0,0,0,0
Cc1ccc(-c2cc(-c3ccc(Cl)cc3)c(C#N)c(N)n2)o1,0,0,0,0,0,0,-,-
Cc1ccc(-n2c(=S)[nH]c3[nH]ncc3c2=O)cc1,0,0,0,0,0,-,-,-
O=C(CC1Sc2ncnn2C1=O)Nc1ccccc1 (stereo unspecified),27,0,0,0,0,0,0,47
COc1cccc(NC(=O)CSc2c3c(nc4ccccc24)CCCC3)c1,34,0,0,0,0,0,39,46
O=C(c1sc2ccccc2c1Cl)N1CCN(c2ccccc2F)CC1,0,0,0,0,0,0,-,-
O=C(CCCn1cnc([N+](=O)[O-])n1)Nc1cccc(Cl)c1Cl,0,0,0,0,0,0,-,-
O=C(O)CC(O)(CC(=O)O)C(=O)O,23.1,0,0,0,0,0,80.4,22.6
C=CC(=O)N1C/C(=C/c2ccccc2)C(=O)/C(=C\c2ccccc2)C1,101,0,?,0,0,0,103,107
CCOc1cc(/C=C2\C(=O)N(Cc3ccco3)C(C)=C2C(=O)OC)ccc1O,51.6,0,0,0,0,0,36.6,62.5
Cc1ccc(NC2C(=O)NC(=O)NC2=O)cc1,44,0,0,0,0,0,0,15
CN(C)S(=O)(=O)c1cccc(C(=O)OCC(=O)NCc2ccc3c(c2)OCO3)c1,0,0,0,0,0,0,-,-
O=C(N/N=C/c1cccc(OCC(=O)N2CCCC2)c1)C(=O)Nc1ccccc1F,0,0,0,0,0,0,-,-
COC(=O)c1cc2oc3ccccc3c2n1Cc1ccccn1,0,0,0,0,0,0,-,-
C=CC(=O)N1C/C(=C/c2ccc(Cl)cc2)C(=O)/C(=C\c2ccc(Cl)cc2)C1,94,0,?,0,0,0,104,110
SMILES,ABHD5 PLIN5 PPI,Cardio protect,Myeloid diff 2,sPLA2-III inh,DAGLB inhibitor,Rtt109 HAT inh,ABHD5-PLIN5 conf,HNF4 split-luc
O=C(COC(=O)/C=C/c1ccc(S(=O)(=O)N2CCOCC2)cc1)NCc1ccc(F)cc1,0,0,0,0,0,0,-,-
C#CCOCCOCCOCCNc1nc(N2CCOCC2)nc(N2CCN(C(=O)CCCCCCCCCCNC(=O)[C@@H](CCC(=O)O)n3cc(CCCCCN)nn3)CC2)n1,0,0,0,0,0,0,-,-
CCc1ccc2[nH]c3nc(SCC(=O)NNC(=O)c4ccc(C(C)(C)C)cc4)nnc3c2c1,0,0,0,0,0,0,-,-
Cn1nnnc1Sc1ncnc2scc(-c3cc4ccccc4o3)c12,29,0,0,0,0,0,71,77
Cc1cccc(Cc2nnc(CCC(=O)N3CCCC(CN4CCOCC4)C3)o2)c1 (stereo unspecified),0,0,0,0,0,0,-,-
CN1C/C(=C\c2ccc(N3CCOCC3)cc2)C(=O)/C(=C/c2ccc(N3CCOCC3)cc2)C1,30,0,0,0,0,0,53,42
COc1ccc(-n2c(O)c(/C=C3\C=Nc4ccccc43)c(=O)[nH]c2=O)cc1,31.4,0,0,0,0,0,0,23.5
CN1C/C(=C/c2ccsc2)C(=O)/C(=C/c2ccsc2)C1,56,0,?,0,0,0,79,66
Nc1cc(OC(=O)c2c(F)cccc2Cl)nn1S(=O)(=O)c1ccccc1,0,0,0,0,0,0,-,-
O=S(=O)(/N=S1\CC=CCN1S(=O)(=O)c1ccccc1)c1ccccc1 (stereo unspecified),92,0,0,0,0,0,0,85
Cc1ccc(S(=O)(=O)NCC(=O)N(CC2CCCO2)C(C(=O)NC2CCCC2)C(C)C)cc1 (stereo unspecified),0,0,0,0,0,0,-,-
Cc1[nH]c2ccccc2c(=O)c1SC(F)(F)C(F)C(F)(F)F (stereo unspecified),0,0,0,0,0,0,-,-
CCCCCCCCCCOC(=O)Cn1c(COc2ccccc2C)[n+](C)c2ccccc21,24,0,0,-,0,0,0,0
C=CCn1c(O)c(C2=c3ccccc3=NC2=O)c2ccccc21,90,0,-,0,0,0,85,107
CCOc1cc(/C=C2/COc3ccccc3C2=O)ccc1OCC(=O)N(C)C,25,0,0,0,0,-,71,67
N#Cc1sc2nc(C3CC3)cc(-c3ccccc3)c2c1N,0,0,0,0,0,0,-,-
O=C1C=C(N2CCN(C3=CC(=O)CCC3)CC2)CCC1,47.7,0,0,0,0,0,0,19.5
COc1cccc(-c2cnc3c(NC=O)cc(-c4ccoc4)cn23)c1,26,0,0,0,-,-,30,37
Cc1cc[n+](CC(=O)c2cccs2)cc1,0,0,0,0,0,0,-,-
COC1CC(C)C(OC)c2cc(O)cc(c2O)NC(=O)C(C)=CC=CC(C)C(OC(N)=O)C(C)=CC(C)C1OC (stereo unspecified),43,0,-,0,0,0,52,93
O=C1NC[C@@H](c2ccccc2)OC(=O)[C@@H](Cc2ccc(F)cc2)C/C=C\C[C@@H]1CC(=O)N(CCO)Cc1ccccc1,0,0,0,0,0,0,-,-
CN(C)C(=O)c1cccc(-c2cnc3c(NC=O)cc(-c4ccccc4Cl)cn23)c1,24,0,0,0,-,-,0,0
